Screens deposited in PubChem BioAssay by several laboratories.
A selection: hits, their analogues and other compounds. The true share with any hit is near 4.3%.
UBC13 polyUb: UBC13 polyubiquitin chain formation inhibitors, primary screen, biochemical, TR-FRET, uHTS; inhibition, % at 20 µM; hit rate 0.47% among 330,000; AID 485273, 2010; in the data active means inhibition above about 45%, passing the limit was not always enough
Target sequence (P61088 whole entry, looked up): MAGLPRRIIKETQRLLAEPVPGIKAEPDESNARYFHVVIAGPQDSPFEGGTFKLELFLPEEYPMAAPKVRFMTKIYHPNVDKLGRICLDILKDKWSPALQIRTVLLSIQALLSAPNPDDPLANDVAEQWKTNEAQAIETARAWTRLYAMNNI
dFosB activator: activators of delta FosB homodimer, primary screen, biochemical, fluorescence polarization, TAMRA-CDK5 oligo, single point | purified delta FosB; percent of positive-control signal above neutral wells | hit rate 0.99% among 340,000 | activation, % at 25 µM;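 active means mean activation above about 17%, with every replicate also reaching it, limit read from the data, passing the limit was not always enough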
Target sequence (P13346 whole entry, looked up): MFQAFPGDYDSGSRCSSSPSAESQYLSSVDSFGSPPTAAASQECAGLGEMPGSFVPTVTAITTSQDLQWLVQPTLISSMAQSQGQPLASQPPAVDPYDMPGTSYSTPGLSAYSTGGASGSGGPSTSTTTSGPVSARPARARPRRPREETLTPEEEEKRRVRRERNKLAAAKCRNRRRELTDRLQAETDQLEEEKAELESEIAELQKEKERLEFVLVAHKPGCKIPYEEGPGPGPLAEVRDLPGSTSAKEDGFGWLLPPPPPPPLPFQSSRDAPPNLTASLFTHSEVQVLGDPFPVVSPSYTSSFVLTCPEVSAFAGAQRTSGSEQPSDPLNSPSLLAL
GRIN3A LBD mod: binders of NR3A ligand-binding domain, primary screen, biophysical, differential scanning fluorimetry, uHTS; Glutamate receptor ionotropic, NMDA 3A (GRIN3A) ligand-binding domain; Tm shift relative to glycine control, % at 25 µM; NR3A LBD differential scanning fluorimetry, Tm shift; 0% = protein alone, 100% = glycine-bound protein; hit rate 2.5% among 340,000;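 active means melting temperature shift of at least 10% of the positive control shift, at one fixed dose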
CR mimetic SO: reduction of superoxide in aged yeast, primary screen, HTS | S. cerevisiae aged cells, superoxide DHE fluorescence; stronger effect = lower value | superoxide response (% of plate mean), % at 10 µM | hit rate 0.18% among 330,000;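 active means superoxide response under a set limit, about three screen SD below normal, cut at about 65% in these data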;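 further: yeast aged for seven days with compound at 30 °C before DHE staining; 100% = average MFI of all compound-treated wells on the plate with controls excluded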
NALP1 yeast inh: NALP1 inflammasome inhibitors in reconstituted yeast, colorimetric, S. cerevisiae, triplicate retest. S. cerevisiae NALP1/ASC/caspase-1 growth, X-gal OD620, 72 h. inhibition, % at 10 µM. hit rate 0.61% among 280,000. AID 2071, 2009; in the data active means inhibition mostly above about 24%, no sharp cut-off; inactive means mostly below about 32%
Active calls of the source: *; / = not tested or not shown.

SMILES	UBC13 polyUb	dFosB activator	GRIN3A LBD mod	CR mimetic SO	NALP1 yeast inh
CC(C)(C)c1cc(O)c(C(C)(C)C)cc1O	-13	/	/	52*	/
O=C(Nc1ccccc1)OCCOc1ccccc1	-12	1	-11	91	-1
O=C(COc1ccc(Br)cc1)Nc1ccc(NC(=O)c2ccccc2)cc1	-4	25*	0	103	-55
CC(=O)Nc1ccc(S(=O)(=O)N(C)CCOCc2ccccc2)cc1	2	-2	16*	107	31
O=c1c(/C=N\NS(=O)(=O)c2ccccc2)coc2ccc(Cl)cc12	3	-7	-5	100	16
O=C(CC(=O)c1ccccc1[N+](=O)[O-])c1ccccc1	-7	/	/	94	/
COC(=O)[C@@H]1C[C@@]2(O)[C@H](O)[C@H](O)[C@H](O)C[C@H]2N1Cc1cc(F)ccc1F	-8	3	11*	103	/
N#Cc1cn(-c2ccccc2)nc1-c1cc2ccccc2oc1=O	12	-7	-3	102	24
Cc1ccc2nc(-c3sc4nc(C)ccc4c3N)[nH]c2c1	-9	-15	25*	90	11
N=C1S/C(=C\c2ccc(O)cc2)C(=O)N1c1ccc(F)cc1	8	11	22*	88	-3
CCOc1ccc(C(=O)Nc2cccc([N+](=O)[O-])c2)cc1Br	2	10	27*	105	14
CCOC(=O)c1ccc(NC(=O)N2CCCCCC2)cc1	-7	2	0	77	43*
CC1(c2nnc(-c3ccncc3)o2)CC(c2ccccc2)=NO1 (stereo not given)	-9	-2	-5	102	/
Oc1ccc(/C=N/NC(=S)Nc2cccnc2)c(O)c1	-28	-7	12*	96	25
CCOc1cccc(SCc2noc(C(=O)NCC3CCCO3)c2C(=O)O)c1 (stereo not given)	-6	-1	17*	96	12
CCOC(=O)C1CCCN(C(=O)c2c(-c3ccccc3Cl)noc2C)C1 (stereo not given)	7	10	0	115	5
O=C(COC(=O)C1=COCCO1)Nc1cccc(S(=O)(=O)N2CCOCC2)c1	-4	-4	11*	88	3
Cc1ccccc1CC1S/C(=N/N=C/c2ccco2)NC1=O (stereo not given)	-15	/	/	122	/
CCC1CCCCN1CCNS(=O)(=O)c1ccc2c(c1)oc(=O)n2C (stereo not given)	5	-1	14*	109	25
CC(=O)c1cccc(NC(=S)NC(=O)c2ccc(C)cc2Cl)c1	4	-1	0	98	37*
CC(=O)Nc1ccc(-c2nc3ccc(NC(C)=O)cc3o2)cc1	28	-25	11*	98	0
COC(=O)c1sccc1NC(=O)c1cccnc1	8	-15	669*	83	16
Cc1ccc(NC(=O)CC2=NC(=O)C(CC(=O)Nc3ccccc3C)S2)cc1 (stereo not given)	-3	34*	-6	109	-2
CCCNC(=S)N1CCN(c2nc(-c3cccc(OC)c3)cs2)CC1	-8	-9	1	105	-13
CCC(C)(C)NC(=O)C(Sc1ccccc1)c1ccccc1 (stereo not given)	4	-4	-3	91	4
SMILES	UBC13 polyUb	dFosB activator	GRIN3A LBD mod	CR mimetic SO	NALP1 yeast inh
CC(=O)N1CCc2cc(S(=O)(=O)CCC(=O)NCc3ccc(F)cc3)ccc21	-1	8	0	90	13
COCCC(=O)N1CCC(n2nccc2NC(=O)c2ccccc2C)CC1	2	-12	-2	95	30
O=c1c2cc(F)ccc2sn1-c1ccc(F)cc1	-7	0	2	108	/
CC(=O)Nc1ccc(S(=O)(=O)Nc2nc3ccccc3nc2-n2ccc(=NC(=O)c3ccccc3)cc2)cc1	-17	/	25*	81	/
COc1ccccc1/C=C/C(=O)Nc1nc(N)n(-c2ccccc2)n1	-5	-5	1	103	-15
O=C(NCCc1ccccn1)C1CCCN1S(=O)(=O)c1ccc(Cl)cc1 (stereo not given)	6	4	1	103	17
O=C(c1ccccc1)C1(c2ccccc2)OC1c1ccccc1 (stereo not given)	/	-3	-2	/	/
O=C1C=C(c2cccc(CO)c2)C[C@@H](c2ccc3c(c2)OCO3)C1	2	-7	-1	115	/
CC(C)(C)NC(=O)COC(=O)CCC(=O)c1cccs1	-10	4	-1	106	11
CCOC(=O)c1ccc(N2C(=O)CC(N3CCOCC3)C2=O)cc1 (stereo not given)	5	0	2	84	30*
COc1ccc(-c2cc3c(=O)n(CC(=O)NCc4ccc(C)cc4)ncn3n2)cc1	-16	7	-6	112	26
CCN(Cc1ccccc1)C(=O)CN1C(=O)COc2ccc(S(=O)(=O)NC3CCCC3)cc21	-2	-14	-1	97	7
CSc1nc2nc(-c3ccccc3)cc(C(F)(F)F)n2n1	21	5	0	108	27*
CC(C)CN(CCNC(=O)c1cn(C)c2ccc(S(=O)(=O)N3CCCC3)cc2c1=O)CC(C)C	-3	-1	26*	119	24
Cn1cnc(S(=O)(=O)NC2CCN(Cc3ccccc3)CC2)c1	-4	-2	-2	107	6
Cc1cc2oc(C(=O)Nc3ccc(S(N)(=O)=O)cc3)c(C)c2cc1Cl	-4	8	24*	100	-5
Cc1cccc(NC(=O)CSc2cc(C)c(C#N)c3nc4ccccc4n23)c1	-5	-4	13*	97	/
c1ccc(Cn2ncc3c(NCc4ccco4)ncnc32)cc1	5	-4	-1	93	-12
COc1ccc(/C=N/n2cnc3c([nH]c4ccc(F)cc43)c2=O)cc1CN1CCCC1	5	-20	1	92	25
O=C(Cn1c(=O)oc2ccccc21)N1CCN(c2ccccc2)CC1	-4	-3	0	100	/
O=C(NCc1ccco1)C(c1ccccc1F)N(Cc1cccnc1)C(=O)Cn1nnc2ccccc21 (stereo not given)	27	-4	11*	102	7
O=C1S/C(=C\c2ccccn2)C(=O)N1Cc1ccccc1F	2	-2	13*	105	21
CCOc1ccc2nc(N/C(N)=N/C(=S)Nc3ccc(OC)cc3)nc(C)c2c1	-7	13	27*	85	-6
CC1Oc2ccccc2C=C1/C=N/NC(=O)c1ccccc1O (stereo not given)	-4	-4	13*	93	17
Cc1ccc(S(=O)(=O)CCSc2n[nH]c(=O)n2-c2ccc3c(c2)OCCO3)cc1	12	-8	-3	94	/
